Measured values as given in PMC9911399, “Two distinct binding modes provide the RNA-binding protein RbFox with extraordinary sequence specificity”.
Changes are numbered by the printed parent chain; changes in the protein carry UniProt numbers. The full ranking holds about 16,000 sequences; the median of “ka relative to ugcaugu” is about 0.0091, and the highest 2% start at about 0.032. The sample holds the highest values, similar sequences and a random draw of the others, so the mix is not that of the screen.

T1: RBFOX1 RRM (Homo sapiens, UniProt Q9NWB1 109-208)
T1 sequence: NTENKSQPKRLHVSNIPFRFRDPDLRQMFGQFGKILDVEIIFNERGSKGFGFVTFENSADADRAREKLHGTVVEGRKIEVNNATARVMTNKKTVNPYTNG

B1: UAUCCUA (DNA:RNA)
RNA: GGGAGACCGGAAUUCAGAUUGUCCUAUCCUAUUAAAUCCCGUCGUAGCCACCA
DNA 1: CAATCTGAATTCCGGTCTCCC
DNA 2: TGGTGGCTACGACGGGATT
B2: GAGGAUC (DNA:RNA)
RNA: B1 RNA with U25G, U27G, C28G, C29A, A31C
DNA 1: CAATCTGAATTCCGGTCTCCC
DNA 2: TGGTGGCTACGACGGGATT
B3: GUAUACA (DNA:RNA)
RNA: B1 RNA with U25G, A26U, U27A, C28U, C29A, U30C
DNA 1: CAATCTGAATTCCGGTCTCCC
DNA 2: TGGTGGCTACGACGGGATT
B4: GUUGCGA (DNA:RNA)
RNA: B1 RNA with U25G, A26U, C28G, U30G
DNA 1: CAATCTGAATTCCGGTCTCCC
DNA 2: TGGTGGCTACGACGGGATT
B5: AUCUGUA (DNA:RNA)
RNA: B1 RNA with U25A, A26U, U27C, C28U, C29G
DNA 1: CAATCTGAATTCCGGTCTCCC
DNA 2: TGGTGGCTACGACGGGATT
B6: ACGGGUC (DNA:RNA)
RNA: B1 RNA with U25A, A26C, U27G, C28G, C29G, A31C
DNA 1: CAATCTGAATTCCGGTCTCCC
DNA 2: TGGTGGCTACGACGGGATT
B7: UGUGAUC (DNA:RNA)
RNA: B1 RNA with A26G, C28G, C29A, A31C
DNA 1: CAATCTGAATTCCGGTCTCCC
DNA 2: TGGTGGCTACGACGGGATT
B8: CCAGUCU (DNA:RNA)
RNA: GGGAGACCGGAAUUCAGAUUGUCCCCAGUCUUUAAAUCCCGUCGUAGCCACCA
DNA 1: CAATCTGAATTCCGGTCTCCC
DNA 2: TGGTGGCTACGACGGGATT
B9: UCAGGUC (DNA:RNA)
RNA: B8 RNA with C25U, U29G, C30U, U31C
DNA 1: CAATCTGAATTCCGGTCTCCC
DNA 2: TGGTGGCTACGACGGGATT
B10: GGAAAAU (DNA:RNA)
RNA: B8 RNA with C25G, C26G, G28A, U29A, C30A
DNA 1: CAATCTGAATTCCGGTCTCCC
DNA 2: TGGTGGCTACGACGGGATT
B11: CUAUCGG (DNA:RNA)
RNA: B8 RNA with C26U, G28U, U29C, C30G, U31G
DNA 1: CAATCTGAATTCCGGTCTCCC
DNA 2: TGGTGGCTACGACGGGATT
B12: CAUAACG (DNA:RNA)
RNA: B8 RNA with C26A, A27U, G28A, U29A, U31G
DNA 1: CAATCTGAATTCCGGTCTCCC
DNA 2: TGGTGGCTACGACGGGATT
B13: UGGGGGC (DNA:RNA)
RNA: B8 RNA with C25U, C26G, A27G, U29G, C30G, U31C
DNA 1: CAATCTGAATTCCGGTCTCCC
DNA 2: TGGTGGCTACGACGGGATT
B14: UGGGCUG (DNA:RNA)
RNA: B1 RNA with A26G, U27G, C28G, A31G
DNA 1: CAATCTGAATTCCGGTCTCCC
DNA 2: TGGTGGCTACGACGGGATT
B15: UGUGGGC (DNA:RNA)
RNA: B1 RNA with A26G, C28G, C29G, U30G, A31C
DNA 1: CAATCTGAATTCCGGTCTCCC
DNA 2: TGGTGGCTACGACGGGATT
B16: CACUUGC (DNA:RNA)
RNA: B8 RNA with C26A, A27C, G28U, C30G, U31C
DNA 1: CAATCTGAATTCCGGTCTCCC
DNA 2: TGGTGGCTACGACGGGATT
B17: GCAUGCG (DNA:RNA)
RNA: B8 RNA with C25G, G28U, U29G, U31G
DNA 1: CAATCTGAATTCCGGTCTCCC
DNA 2: TGGTGGCTACGACGGGATT
B18: GCAUGCC (DNA:RNA)
RNA: B8 RNA with C25G, G28U, U29G, U31C
DNA 1: CAATCTGAATTCCGGTCTCCC
DNA 2: TGGTGGCTACGACGGGATT
B19: GGAUGCC (DNA:RNA)
RNA: B8 RNA with C25G, C26G, G28U, U29G, U31C
DNA 1: CAATCTGAATTCCGGTCTCCC
DNA 2: TGGTGGCTACGACGGGATT
B20: GGAUGCA (DNA:RNA)
RNA: B8 RNA with C25G, C26G, G28U, U29G, U31A
DNA 1: CAATCTGAATTCCGGTCTCCC
DNA 2: TGGTGGCTACGACGGGATT
B21: GGAUGCG (DNA:RNA)
RNA: B8 RNA with C25G, C26G, G28U, U29G, U31G
DNA 1: CAATCTGAATTCCGGTCTCCC
DNA 2: TGGTGGCTACGACGGGATT
B22: GUAUGCA (DNA:RNA)
RNA: B8 RNA with C25G, C26U, G28U, U29G, U31A
DNA 1: CAATCTGAATTCCGGTCTCCC
DNA 2: TGGTGGCTACGACGGGATT
B23: AUAUGCA (DNA:RNA)
RNA: B8 RNA with C25A, C26U, G28U, U29G, U31A
DNA 1: CAATCTGAATTCCGGTCTCCC
DNA 2: TGGTGGCTACGACGGGATT
B24: GCAUCCC (DNA:RNA)
RNA: B8 RNA with C25G, G28U, U29C, U31C
DNA 1: CAATCTGAATTCCGGTCTCCC
DNA 2: TGGTGGCTACGACGGGATT
B25: CCAUGCC (DNA:RNA)
RNA: B8 RNA with G28U, U29G, U31C
DNA 1: CAATCTGAATTCCGGTCTCCC
DNA 2: TGGTGGCTACGACGGGATT
B26: CGAUGCC (DNA:RNA)
RNA: B8 RNA with C26G, G28U, U29G, U31C
DNA 1: CAATCTGAATTCCGGTCTCCC
DNA 2: TGGTGGCTACGACGGGATT
B27: GUAUGCC (DNA:RNA)
RNA: B8 RNA with C25G, C26U, G28U, U29G, U31C
DNA 1: CAATCTGAATTCCGGTCTCCC
DNA 2: TGGTGGCTACGACGGGATT
B28: ACAUGCG (DNA:RNA)
RNA: B8 RNA with C25A, G28U, U29G, U31G
DNA 1: CAATCTGAATTCCGGTCTCCC
DNA 2: TGGTGGCTACGACGGGATT
B29: AGGAUUU (DNA:RNA)
RNA: B8 RNA with C25A, C26G, A27G, G28A, C30U
DNA 1: CAATCTGAATTCCGGTCTCCC
DNA 2: TGGTGGCTACGACGGGATT
B30: CUUUGGG (DNA:RNA)
RNA: B8 RNA with C26U, A27U, G28U, U29G, C30G, U31G
DNA 1: CAATCTGAATTCCGGTCTCCC
DNA 2: TGGTGGCTACGACGGGATT
B31: GAACCCA (DNA:RNA)
RNA: B1 RNA with U25G, U27A, U30C
DNA 1: CAATCTGAATTCCGGTCTCCC
DNA 2: TGGTGGCTACGACGGGATT

Target: T1, RBFOX1 RRM
Assay: EMSA; HiTS-Eq, 1 nM pool, 10 min; buffer printed only for the single-RNA assays: 10 mM Tris pH 7.5, 150 mM NaCl, 3.4 mM EDTA, 0.001% NP-40, 30 C
Conditions: tags: His6 N-terminal (pET28a); label: 5' 32P
In short: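 Purified RbFox RRM, wild type or mutant, was incubated for 10 min in 50 µL with 1 nM of a 5′-radiolabelled RNA pool carrying 7 randomized nucleotides, whose flanks were annealed to DNA oligonucleotides, over a series of increasing protein concentrations. Unbound RNA was resolved on 8% native PAGE, cut out, reverse-transcribed, barcoded by PCR and sequenced on an Illumina HiSeq 2500. Relative association constants were derived from changes in read counts for each RNA species versus the control reaction and normalised to the cognate motif.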

Point of comparison: B25, binding signal 0.00772 KA relative to UGCAUGU. Against it:
- B1 — lower, 0.00279 KA relative to UGCAUGU
- B2 — higher, 0.0149 KA relative to UGCAUGU
- B3 — lower, 0.00201 KA relative to UGCAUGU
- B4 — higher, 0.0206 KA relative to UGCAUGU
- B5 — lower, 0.00557 KA relative to UGCAUGU
- B6 — higher, 0.0159 KA relative to UGCAUGU
- B7 — higher, 0.0227 KA relative to UGCAUGU
- B8 — lower, 0.00457 KA relative to UGCAUGU
- B9 — higher, 0.0155 KA relative to UGCAUGU
- B10 — lower, 0.00757 KA relative to UGCAUGU
- B11 — lower, 0.00622 KA relative to UGCAUGU
- B12 — lower, 0.00316 KA relative to UGCAUGU
- B13 — higher, 0.014 KA relative to UGCAUGU
- B14 — higher, 0.039 KA relative to UGCAUGU
- B15 — higher, 0.0102 KA relative to UGCAUGU
- B16 — higher, 0.00965 KA relative to UGCAUGU
- B17 — higher, 0.916 KA relative to UGCAUGU
- B18 — higher, 0.829 KA relative to UGCAUGU
- B19 — higher, 0.0339 KA relative to UGCAUGU
- B20 — higher, 0.0274 KA relative to UGCAUGU
- B21 — higher, 0.0222 KA relative to UGCAUGU
- B22 — higher, 0.0319 KA relative to UGCAUGU
- B23 — higher, 0.0145 KA relative to UGCAUGU
- B24 — higher, 0.0182 KA relative to UGCAUGU
- B26 — higher, 0.012 KA relative to UGCAUGU
- B27 — higher, 0.0139 KA relative to UGCAUGU
- B28 — lower, 0.00768 KA relative to UGCAUGU
- B29 — higher, 0.0177 KA relative to UGCAUGU
- B30 — lower, 0.00295 KA relative to UGCAUGU
- B31 — lower, 0.00229 KA relative to UGCAUGU
